# Experimental data as given in PubChem BioAssay AID686976 (The Scripps Research Institute Molecular Screening Center, 2013).
# Hit rate of the full screen: of about 1,900 compounds, about 320 (17%) were called active. Rule as the data show it: active = inhibition above about 30%; inactive = the rest. The list is a sample of the results.
# Test system: CCHF virus ovarian tumor domain protease (vOTU, L protein)
# Assay: CCHFV vOTU protease inhibitors, confirmation, biochemical, Pep-AMC substrate, fluorescence (AID 686976)
# Conditions: Recombinant CCHFV vOTU, at 11.5 µM, active compounds read high
row,SMILES,inhibition
1,Oc1ccc(CNc2ccccc2O)cc1,-5.66% (inactive)
2,Cc1oc2c(c1C(=O)N1CCOCC1)C(=O)c1ccccc1C2=O,41% (active)
3,CN(C)N1C(N)=C(C#N)C(c2ccc(Br)cc2)C2=C1CCCC2=O (configuration not stated),-25.8% (inactive)
4,CCCCCC(=O)N1C[C@H](O)[C@@H](n2cc(COC(=O)c3ccccc3)nn2)C[C@@H]1c1ccc(C)cc1,7.84% (inactive)
5,COc1cccc(NC(=O)C(=O)c2cn(CC(=O)N3CCOCC3)c3ccccc23)c1,0.94% (inactive)
6,COc1ccccc1N=Nc1c(O)[nH]c(=S)[nH]c1=O,30.5% (active)
7,O=C(NC1=CC(=O)c2ccccc2C1=O)c1ccccc1,99.3% (active)
8,CCOc1ccc(C(=O)Nc2ccc(S(=O)(=O)NCC3CCCO3)cc2)cc1OCC (configuration not stated),-7.98% (inactive)
9,COC(=O)[C@@]12C[C@@H](CC(=O)NCc3cccc(C(F)(F)F)c3)C(=O)N(Cc3ccco3)C1=CCC(C)(C)C2,12.2% (inactive)
10,Oc1c(CN2CCN(c3ccc(F)cc3)CC2)cc(Cl)c2cccnc12,-0.25% (inactive)
11,Cc1nnc(SC(C)C(=O)Nc2ccc(S(=O)(=O)NC3CCCCC3)cc2)s1 (configuration not stated),-7.87% (inactive)
12,Cc1cccc(C)c1NC(=O)CNC(=O)c1c(C)nn(-c2ccccc2)c1C,-17.8% (inactive)
13,CC(C)Oc1ccc(CN2CCC2(C)C(=O)NCc2ccc(C(F)(F)F)cc2)cc1 (configuration not stated),8.85% (inactive)
14,CCOC(=O)c1ccc(NC(=O)c2nc[nH]c2C(=O)N[C@@H](CCCCNC(=O)OC(C)(C)C)C(=O)OC(C)(C)C)cc1,12.5% (inactive)
15,CC(=O)N(C1=C(Cl)C(=O)c2ccccc2C1=O)c1ccc(C(=O)O)cc1,101% (active)
16,Cc1ccnc(NS(=O)(=O)c2ccc(NC(=O)c3oc4ccccc4c3C)cc2)n1,5.34% (inactive)
17,CN1CCN(Cc2nc3cc(NC(=O)COc4ccc([N+](=O)[O-])cc4)ccc3n2C)CC1,-12.5% (inactive)
18,CC(C)Cn1c(N)c(C(=O)NCc2cccs2)c2nc3ccccc3nc21,-76.7% (inactive)
19,Cc1ccccc1-n1c(SCC(=O)Nc2cccc3ccccc23)nc(O)cc1=O,-11.1% (inactive)

row,SMILES,inhibition
1,O=S(=O)(Nc1ccc(O)c2ccccc12)c1ccc(OC(F)(F)F)cc1,10.3% (inactive)
2,COc1ccc(F)cc1C(=O)C1CCCN(C(=O)CCc2ccccn2)C1 (configuration not stated),-14.7% (inactive)
3,O=C(COc1ccc(Cl)cc1)N1CCN(c2cccc(C(F)(F)F)c2)CC1,-7.38% (inactive)
4,O=C1Nc2ccc([N+](=O)[O-])cc2C1=Nc1cccc(CO)c1,58.4% (active)
5,COc1ccc(C(N)c2csc(NC(=O)Nc3cccc(C(F)(F)F)c3)n2)cc1 (configuration not stated),-16.9% (inactive)
6,COc1ccc(S(=O)(=O)/N=C2\C=C(NS(=O)(=O)c3ccccc3)C(=O)c3ccccc32)cc1,33% (active)
7,Cc1nnc(NC(=O)Nc2ccc(Cl)c(Cl)c2)s1,-15.1% (inactive)
8,Oc1c(Cl)cc(Cl)c(Cl)c1Cc1c(O)c(Cl)cc(Cl)c1Cl,31.2% (active)
9,O=C(O)c1ccccc1/C=N/Nc1ccc(S(=O)(=O)Nc2ccc(Cl)cc2)cc1[N+](=O)[O-],12.4% (inactive)
10,CN1c2ccc(C=O)c3c(C=O)ccc(c23)N(C)C1(C)C,-100% (inactive)
11,Oc1ccc(N=Cc2c(O)ccc3ccccc23)cc1,4.75% (inactive)
12,CN(C)c1ccc(N/C=C/C(=O)C(F)(F)F)cc1,5.61% (inactive)
13,COc1cc2c(cc1OC)C(Cc1cc(OC)c(OC)cc1[N+](=O)[O-])=NCC2,-18.3% (inactive)
14,CCOc1cc(NC(=O)c2ccccc2C(=O)O)c(OCC)cc1NC(=O)c1ccccc1F,-9.49% (inactive)
15,Cc1cc(C)cc(NC(=S)NCCc2c[nH]c3ccccc23)c1,-3.11% (inactive)
16,Cc1oc2c(F)c(F)c(F)c(F)c2c1S(=O)(=O)Nc1cccc(C(F)(F)F)c1,13.9% (inactive)
17,CCCS(=O)(=O)NC(=O)C1(C)CCN(C(=O)c2sccc2C)C1 (configuration not stated),-18.9% (inactive)
18,CCn1nnnc1SCC(=O)Nc1ccc(N(C)C)cc1,6.35% (inactive)
19,CCNC(=S)N1CCN(c2ncccn2)CC1,-9.28% (inactive)

row,SMILES,inhibition
1,COc1ccc2c(c1)C(C)=CC(C)(C)N2C(=O)Nc1ccccc1,-94.5% (inactive)
2,CCN(CC(=O)Nc1c(F)cccc1F)C(=O)c1cnc(C)cn1,2.27% (inactive)
3,CCOC(=O)c1c(C)[nH]c2c1-c1ccccc1C(=O)C2=O,98.7% (active)
4,C=CCC[C@@H](CCCCC)OC(=O)/C=C/[C@@H](O)[C@H](O)C[C@H](O)CC=C,-0.24% (inactive)
5,CC(C(=O)Nc1ccccc1-c1ccccc1)N1CCOCC1 (configuration not stated),-10.3% (inactive)
6,Nc1ccc(N=Nc2ccccc2Cl)c(N)n1,8.04% (inactive)
7,Oc1c(C=Nc2cccc3nsnc23)ccc2ccccc12,100% (active)
8,O=C1NC(c2ccc(-c3ccccc3[N+](=O)[O-])o2)C(C(=O)c2ccc(Cl)cc2)C(O)(C(F)(F)F)N1 (configuration not stated),34.9% (active)
9,Cc1ccc(S(=O)(=O)/N=C2\C=C(NS(=O)(=O)c3ccc(C)cc3)C(=O)c3ccccc32)cc1,38.1% (active)
10,COc1ccc(C(=O)COC(=O)c2ccc([N+](=O)[O-])s2)cc1OC,12.4% (inactive)
11,NC1=CC(=O)C(=O)c2cccnc21,95.4% (active)
12,O=C(NCc1ccc(F)cc1)c1cc(C2CCCCN2C(=O)C2CCCCC2)on1 (configuration not stated),-10.2% (inactive)
13,O=C(OCC(=O)c1cccs1)c1ccc([N+](=O)[O-])o1,-0.43% (inactive)
14,COC(=O)[C@]12C[C@H](CC(=O)NCc3ccc(C)o3)C(=O)N(CCC3=CCCCC3)C1=C[C@H](C(C)(C)C)O[C@@H]2C,9.58% (inactive)
15,Cn1c(=NC(=O)c2cnccn2)sc2ccccc21,5.19% (inactive)
16,COc1cc(NC(=O)COC(=O)c2ccc([N+](=O)[O-])s2)cc(OC)c1OC,81.3% (active)
17,O=C(Nc1cccc(S(=O)(=O)N2CCCCC2)c1)c1ccc2c(c1)OCO2,-5.32% (inactive)
18,Oc1ccc(/C=N/Nc2ccc(C(F)(F)F)cn2)cc1O,-17.2% (inactive)
19,COc1ccc2c(c1)c(=Cc1ccc(N(C)C)cc1)c1cc(-c3ccccc3)[n+](C)n12,-15.8% (inactive)
